Hits are enriched below; roughly 3% of the tested compounds scored in any of these assays.
SENP8 block-1 = human SENP8 protease inhibitors, primary screen, biochemical, fluorescence, Nedd8 protein substrate, uHTS | Sentrin-specific protease 8 (Homo sapiens), Q96LD8 | 0.64% of 360,000 active | AID 602440, 2012 | inhibition, % at 20 µM | recombinant SENP8; in the data active means inhibition mostly above about 40%, no sharp cut-off; inactive means mostly below about 27%
SENP8 block-2 = SENP8 protease inhibitors, primary screen, biochemical, luminescence; Sentrin-specific protease 8 (Homo sapiens), Q96LD8; inhibition, % at 10 µM; purified SENP8, Z-RLRGG-aminoluciferin cleavage; AID 2540, 2010; 1.2% of 330,000 active; in the data active means inhibition above about 50%
SENP7 inh = SENP7 protease inhibitors, primary screen, biochemical, luminescence, uHTS. inhibition, % at 5 µM. recombinant SENP7, Z-RLRGG-aminoluciferin luminescence, 40 min. 1.5% of 330,000 active. Sentrin-specific protease 7 (Homo sapiens), Q9BQF6. AID 434973, 2010;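 active means inhibition above about 50% at the single test dose, limit read from the data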
Target sequence (Q9BQF6 706-1050 limits assumed): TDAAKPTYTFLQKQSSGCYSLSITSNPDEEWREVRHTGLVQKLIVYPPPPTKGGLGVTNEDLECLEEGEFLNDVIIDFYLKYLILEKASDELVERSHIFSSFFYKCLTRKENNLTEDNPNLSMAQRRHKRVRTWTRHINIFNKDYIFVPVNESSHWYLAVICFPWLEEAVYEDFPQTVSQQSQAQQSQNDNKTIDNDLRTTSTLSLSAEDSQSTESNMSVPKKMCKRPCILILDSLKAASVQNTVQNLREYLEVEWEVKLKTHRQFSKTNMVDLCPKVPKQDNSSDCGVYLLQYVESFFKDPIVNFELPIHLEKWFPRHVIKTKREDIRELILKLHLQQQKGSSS
PPC-1+TRAIL kill = compounds killing PPC-1 cancer cells with TRAIL present, primary screen, TRAIL potentiator project, ATPLite luminescence, uHTS; PPC-1 cells + TRAIL, ATPLite viability luminescence; cell killing (% activity), % at 4 µM or 5 µM; 0.41% of 220,000 active;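 active means cell killing above 50% in the first pass at 4 µM, then a duplicate retest at 5 µM averaging 50% or more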
TRAIL sens C8 = viability loss with TRAIL in NB7+C8 cells, primary screen, TRAIL sensitizer project, cell-based, ATPlite luminescence; AID 624354, 2012; 1% of 360,000 active; inhibition (viability loss, TRAIL sensitization), % at 10 µM;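 active means compounds causing at least 50% loss of cell viability in the single-dose screen, relative to plate controls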
SENP6 inh = SENP6 protease inhibitors, primary screen, biochemical, luminescence, uHTS; Sentrin-specific protease 6 (Homo sapiens), Q9GZR1; Recombinant SENP6 catalytic domain, aminoluciferin luminescence; inhibition, % at 10 µM; 1.8% of 330,000 active;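 active means inhibition above about 50% at the single tested dose, limit read from the data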
Numbers stand for hits; i = inactive; nt = no result shown.

SMILES	SENP8 block-1	SENP8 block-2	SENP7 inh	PPC-1+TRAIL kill	TRAIL sens C8	SENP6 inh
O=C(NC1CCCCC1)c1sc(=S)n2c1[nH]c(=O)c1ccccc12	i	i	i	i	i	i
COCCn1c(C)cc(C(=O)Cn2nc(C(=O)O)c3ccccc3c2=O)c1C	i	i	i	i	64.0	i
O=S(=O)(Nc1ccc(O)c2ccccc12)c1ccc(Br)cc1	nt	i	i	nt	nt	62
Cn1c(N)c(C(=O)COC(=O)c2ccccc2C(=O)c2ccc(Cl)c([N+](=O)[O-])c2)c(=O)n(C)c1=O	i	i	i	nt	92.3	i
Cn1c(CNc2ccc(Cl)cc2)nc2ccccc21	i	i	i	i	i	i
Cc1ccc(/C=C2\CCC(C3CCCC3)C2=O)cc1 (configuration not stated)	i	i	75	i	i	89
Nc1nc(N)c2c(ccc3c2ccn3Cc2cccc([N+](=O)[O-])c2)n1	i	nt	nt	nt	97	nt
O=C(COc1ccc(Br)cc1)Nc1ccc(CN2CCOCC2)cc1	i	i	i	nt	i	i
O=C(O)CCc1nn2cc(-c3ccccc3)nc2[nH]c1=O	i	i	i	i	i	i
O=C(O)c1ccc(NC2=C(N3CCOCC3)C(=O)c3ccccc3C2=O)cc1	53	i	i	i	i	i
COc1ccc(C(=O)N=c2sccn2C)cc1	i	i	i	i	i	i
CCOC(=O)C(=C1Nc2ccccc2N1)n1c(-c2cccnc2)nc2ccccc21	i	nt	nt	nt	71	nt
CCS(=O)(=O)C1=NN2C(=N)/C(=C\c3ccc(OC(=O)c4ccco4)c(OC)c3)C(=O)N=C2S1	i	53.2	i	nt	i	i
O=C1C=CC2=C3c4cc(O)c(O)cc4CC3(O)COC2=C1O (configuration not stated)	i	nt	nt	nt	i	nt
CCCCNC(=O)c1cn(C)c2ccc(S(=O)(=O)N3CC(C)CC(C)C3)cc2c1=O (configuration not stated)	i	i	i	nt	56	i
Cc1nc2ccccc2n1C(c1cccnc1)c1nc2ccccc2[nH]1 (configuration not stated)	i	nt	nt	nt	i	nt
Cc1cccc2cc(CNCc3ccccc3)c(Cl)nc12	i	i	i	i	i	i
COc1ccc(C(CC(=O)c2ccc3c(c2)OCO3)C(=O)O)cc1OC (configuration not stated)	i	nt	nt	nt	i	nt
CC(C)(C)OC(=O)NCCCC[C@H](NC(=O)c1[nH]cnc1C(=O)N[C@@H](Cc1ccccc1)C(=O)OC(C)(C)C)C(=O)OC(C)(C)C	i	i	i	i	57.6	i
COc1c(/C=C2\SC(=Nc3ccccc3Cl)NC2=O)cccc1[N+](=O)[O-]	i	i	i	nt	i	i
CCOc1ccc2c(c1)-c1c(ssc1=S)C(C)(C)N2C	47	i	i	i	i	i
Cc1sc(=NC(=O)c2ccco2)n(C)c1-c1ccc(F)cc1	i	i	i	i	59.6	i
O=C(c1cc2c(s1)CCCC2)n1cccn1	i	i	63.5	i	i	57.7
COc1ccc(-n2ncc3c(N(C)C4CCCCC4)ncnc32)cc1	i	i	i	nt	85	i
CCn1c(Cc2ccc(OC)cc2)nc2ccccc21	i	i	i	nt	i	i
SMILES	SENP8 block-1	SENP8 block-2	SENP7 inh	PPC-1+TRAIL kill	TRAIL sens C8	SENP6 inh
COc1ccccc1C(=O)N/C(=C\c1cn(C)c2ccccc12)C(=O)NCCCn1ccnc1	i	i	i	nt	i	i
CCN(CC)CC(C)(C)C(=O)/C=C/c1ccc(/C=C/C(=O)C(C)(C)CN(CC)CC)cc1	i	nt	nt	nt	92	nt
Cc1cc(NC(=O)CCN2C(=O)c3ccccc3C2=O)no1	i	i	i	i	i	i
COC(=O)c1cccc(NC(=O)/C=C/c2ccc3c(c2)OCO3)c1	i	i	i	i	85	i
Cc1nc(Cl)c(C(=O)NC(=O)NCc2ccccc2)c(C)c1Cl	i	i	i	i	i	i
CCCCn1c(N)c(N(C)C(=O)c2cc3c(s2)CCCCC3)c(=O)[nH]c1=O	i	i	i	nt	i	i
COc1ccc(CNC(=O)c2ccc(-c3c(C)noc3C)c3ccoc23)cc1OC	i	nt	nt	nt	i	nt
C/C(=N\OC(=O)c1ccc(C)cc1)c1c(C)nc2cc(C)ccn12	i	i	i	i	i	i
COC(C(=O)Nc1ccnn1C1CCN(Cc2cnn(C(C)C)c2)CC1)c1ccccc1 (configuration not stated)	i	i	i	nt	i	i
C/C(CC(=O)NC1CCCCC1)=N\NC(=O)COc1ccc(C)cc1Br	i	i	i	i	i	i

Screening data as filed in PubChem.
